# Laboratory results reported in PubChem BioAssay (NCATS).
# Records with an inconclusive call do not appear. A call without a number means that no potency is given here. Active and inactive are the calls of the source. Unless noted, calls come from the whole dose curve; as a rule, active = well fitted curve in the direction sought with a large enough effect; inconclusive = small, poorly fitted or top-dose-only effect, or another doubt; inactive = no such curve, though single readings can be large; an effect the other way counts as inactive or inconclusive.
# Target: T1, Tyrosine-protein phosphatase non-receptor type substrate 1 (Homo sapiens) + Leukocyte surface antigen CD47 (Homo sapiens) (UniProt P78324+Q08722)
# Assay: CD47-SIRPalpha protein protein interaction - HTRF assay qHTS validation (AID 1347058; active = well fitted curve in the direction sought with a large enough effect in the signal ratio, not every such curve was filed as active; the % refers to the signal ratio;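 note: recombinant soluble extracellular CD47 with His tag and biotinylated SIRPalpha domains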)
# Details: TR-FRET HTRF CD47-His / biotin-SIRPalpha binding, ratio 665/615; series mostly up to 38.3 µM
# In short: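 TR-FRET read (Ch1/Ch2 ratio) of soluble extracellular CD47 and Avi-biotinylated SIRPalpha domains in PBS pH 7.4 with 0.05% IGEPAL; 7-point compound titration. Sequential 30 min room-temperature steps; non-biotinylated SIRPalpha as control inhibitor.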
# T1 sequence (P78324 whole entry, looked up, the tested form may be a part): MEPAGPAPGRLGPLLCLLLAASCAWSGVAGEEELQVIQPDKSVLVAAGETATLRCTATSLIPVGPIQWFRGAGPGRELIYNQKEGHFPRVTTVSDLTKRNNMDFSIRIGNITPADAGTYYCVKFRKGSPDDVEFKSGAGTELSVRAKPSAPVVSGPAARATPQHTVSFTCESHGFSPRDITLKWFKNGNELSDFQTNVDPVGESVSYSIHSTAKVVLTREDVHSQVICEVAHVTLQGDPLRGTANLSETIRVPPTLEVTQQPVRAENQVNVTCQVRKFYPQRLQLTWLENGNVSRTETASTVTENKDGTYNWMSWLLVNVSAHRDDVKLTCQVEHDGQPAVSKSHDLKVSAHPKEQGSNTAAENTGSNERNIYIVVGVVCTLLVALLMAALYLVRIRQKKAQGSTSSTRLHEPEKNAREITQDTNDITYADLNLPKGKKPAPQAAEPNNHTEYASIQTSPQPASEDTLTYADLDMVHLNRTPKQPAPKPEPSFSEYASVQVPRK
# T1 sequence (Q08722 whole entry, looked up, the tested form may be a part): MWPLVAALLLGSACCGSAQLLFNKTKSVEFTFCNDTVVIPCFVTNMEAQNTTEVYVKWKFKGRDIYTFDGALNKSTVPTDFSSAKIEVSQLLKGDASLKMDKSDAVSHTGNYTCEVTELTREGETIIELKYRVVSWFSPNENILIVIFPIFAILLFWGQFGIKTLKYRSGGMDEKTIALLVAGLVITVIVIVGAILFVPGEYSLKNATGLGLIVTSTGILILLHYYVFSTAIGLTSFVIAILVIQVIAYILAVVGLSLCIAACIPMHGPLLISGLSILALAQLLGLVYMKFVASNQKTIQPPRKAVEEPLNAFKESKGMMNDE
row,SMILES,outcome
1,N[C@@H](Cc1ccc(O)c(I)c1)C(=O)O,inactive
2,CC(=O)NNC(=O)N1Cc2ccccc2Oc2ccc(Cl)cc21,inactive
3,NCC(O)c1ccc(O)c(O)c1 (stereo not drawn),inactive
4,c1ccc(C2CN3CCSC3=N2)cc1 (stereo not drawn),inactive
5,Cc1cc2c(cc1Cl)N(C(=O)Nc1ccnc3ccccc13)CC2,inactive
6,NCCNS(=O)(=O)c1cccc2c(Cl)cccc12,inactive
7,NC(N)=N[C@@H](CCC(=O)O)C(=O)O,inactive
8,O=C(OCCN1CCOCC1)C1(c2ccccc2)CCCCC1,inactive
9,CN(C)CCCc1cc(C(=O)Nc2ccc(-c3ccncc3)cc2)ccc1O,inactive
10,CC(=O)[C@H]1CCC2C3CC=C4C[C@@H](OS(=O)(=O)O)CC[C@]4(C)C3CC[C@@]21C (stereo partly drawn),inactive
11,N[C@H](C(=O)O)[C@H]1C[C@@H]1C(=O)O,inactive
12,Nc1ncnc2c1ncn2C1CCCO1 (stereo not drawn),inactive
13,CNCCNS(=O)(=O)c1cccc2cnccc12,inactive
14,CSC(N)=NCCC[C@H](N)C(=O)O,inactive
15,CC(C)NC[C@H](O)COc1ccc(CC(N)=O)cc1,inactive
16,CSc1nc(N)c2ncn([C@@H]3O[C@H](COP(=O)(O)OP(=O)(O)O)C(O)[C@H]3O)c2n1 (stereo partly drawn),inactive

# Target: T1, Tyrosine-protein phosphatase non-receptor type substrate 1 (Homo sapiens) + Leukocyte surface antigen CD47 (Homo sapiens)
# Assay: CD47-SIRPalpha protein protein interaction - Alpha assay qHTS validation (AID 1347059);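 note: bead proximity luminescence from CD47 binding SIRPalpha after compound preincubation with SIRPalpha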
# Details: AlphaScreen CD47-His/biotin-SIRPalpha binding, LOPAC; series mostly up to 38.3 µM
# In short: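 Binding is measured by AlphaScreen proximity: Ni-NTA acceptor beads capture His-CD47, streptavidin donor beads capture biotin-SIRPalpha. Each of three additions (SIRPalpha with compound, CD47, beads) incubates 30 min at room temperature protected from light.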
row,SMILES,Potency
1,O=C(O)C1=CCCNC1,inactive
2,CC(C)C[C@H](NC(=O)[C@H](O)[C@H](N)Cc1ccccc1)C(=O)O,inactive
3,Cc1nc2n(c(=O)c1CCN1CCC(c3noc4cc(F)ccc34)CC1)CCCC2O (stereo not drawn),inactive
4,CC1CNCCN1S(=O)(=O)c1cccc2cnccc12 (stereo not drawn),inactive
5,O=C(O)C1CCNCC1,inactive
6,NCCCCN,inactive
7,NC1(C(=O)O)CC1,inactive
8,CN1CC(O)C(O)C(O)C1CO (stereo not drawn),inactive
9,CCCCCCCCCC(=O)NC(CN1CCOCC1)[C@H](O)c1ccccc1 (stereo partly drawn),inactive
10,CCCCCCN(CCCCCC)C(=O)Cc1c(-c2ccc(F)cc2)[nH]c2ccccc12,inactive
11,O=c1[nH]c2cc(Cl)ccc2c(O)c1-c1ccc(Oc2ccccc2)cc1,inactive
12,Cc1cccc(C(=O)NCN2CCN(c3ccccc3C#N)CC2)c1,inactive
13,O=c1[nH]c2ccccc2c2ccccc12,inactive
14,Cc1cc(Cn2cnc3c2C[C@@H](C(=O)O)N(C(=O)C(c2ccccc2)c2ccccc2)C3)ccc1N,inactive
15,NCCCNCCCCNCCCN,inactive
16,CC(C)[C@@H]1CC[C@@H](C)C[C@@H]1P(=O)(c1ccccc1)c1ccccc1,inactive
17,CCN(CC)CCOC(=O)c1cc(Cl)c(N)cc1OC,inactive
18,[N-]=[N+]=Nc1ccc(C(=O)CSC[C@H](NC(=O)CC[C@H](N)C(=O)O)C(=O)NCC(=O)O)cc1,inactive
19,Cc1ccccc1/C=C/C1=NCCN1,inactive

row,SMILES,Potency
1,NC(N)=NC(N)=Nc1ccccc1,inactive
2,Cn1c(=O)c2c(nc(/C=C/c3cccc(Cl)c3)n2C)n(C)c1=O,inactive
3,Nc1ncnc2c1nc(Sc1ccc(Cl)cc1)n2[C@H]1OC2COP(=O)(O)O[C@@H]2C1O (stereo partly drawn),inactive
4,N[C@@H](Cc1ccc(O)c(I)c1)C(=O)O,inactive
5,CC(=O)NNC(=O)N1Cc2ccccc2Oc2ccc(Cl)cc21,inactive
6,NCC(O)c1ccc(O)c(O)c1 (stereo not drawn),inactive
7,c1ccc(C2CN3CCSC3=N2)cc1 (stereo not drawn),inactive
8,Cc1cc2c(cc1Cl)N(C(=O)Nc1ccnc3ccccc13)CC2,inactive
9,NCCNS(=O)(=O)c1cccc2c(Cl)cccc12,inactive
10,NC(N)=N[C@@H](CCC(=O)O)C(=O)O,inactive
11,O=C(OCCN1CCOCC1)C1(c2ccccc2)CCCCC1,inactive
12,CN(C)CCCc1cc(C(=O)Nc2ccc(-c3ccncc3)cc2)ccc1O,inactive
13,CC(=O)[C@H]1CCC2C3CC=C4C[C@@H](OS(=O)(=O)O)CC[C@]4(C)C3CC[C@@]21C (stereo partly drawn),inactive
14,N[C@H](C(=O)O)[C@H]1C[C@@H]1C(=O)O,inactive
15,Nc1ncnc2c1ncn2C1CCCO1 (stereo not drawn),inactive
16,CNCCNS(=O)(=O)c1cccc2cnccc12,inactive
17,CSC(N)=NCCC[C@H](N)C(=O)O,inactive
18,CC(C)NC[C@H](O)COc1ccc(CC(N)=O)cc1,inactive
19,CSc1nc(N)c2ncn([C@@H]3O[C@H](COP(=O)(O)OP(=O)(O)O)C(O)[C@H]3O)c2n1 (stereo partly drawn),inactive

# Target: Parathyroid hormone/parathyroid hormone-related peptide receptor (Homo sapiens) (UniProt Q03431)
# Assay: qHTS for PTHR1 Agonists: Optimization Screen against the NCGC LOPAC library (AID 1347079);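 note: GloSensor cAMP luminescence in HEK-293 GP2 cells expressing human PTHR1 with IBMX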
# Details: HEK293 GP2 PTHR1 GloSensor cAMP luminescence, 1 h; series mostly up to 57.1 µM
# In short: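 Compounds were tested across a qHTS titration. PTHR1-expressing GP2 cells report cAMP rises via GloSensor luminescence after 1 hr compound exposure at 37C with IBMX present.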
# Parathyroid hormone/parathyroid hormone-related peptide receptor (Homo sapiens), sequence (Q03431 whole entry, looked up): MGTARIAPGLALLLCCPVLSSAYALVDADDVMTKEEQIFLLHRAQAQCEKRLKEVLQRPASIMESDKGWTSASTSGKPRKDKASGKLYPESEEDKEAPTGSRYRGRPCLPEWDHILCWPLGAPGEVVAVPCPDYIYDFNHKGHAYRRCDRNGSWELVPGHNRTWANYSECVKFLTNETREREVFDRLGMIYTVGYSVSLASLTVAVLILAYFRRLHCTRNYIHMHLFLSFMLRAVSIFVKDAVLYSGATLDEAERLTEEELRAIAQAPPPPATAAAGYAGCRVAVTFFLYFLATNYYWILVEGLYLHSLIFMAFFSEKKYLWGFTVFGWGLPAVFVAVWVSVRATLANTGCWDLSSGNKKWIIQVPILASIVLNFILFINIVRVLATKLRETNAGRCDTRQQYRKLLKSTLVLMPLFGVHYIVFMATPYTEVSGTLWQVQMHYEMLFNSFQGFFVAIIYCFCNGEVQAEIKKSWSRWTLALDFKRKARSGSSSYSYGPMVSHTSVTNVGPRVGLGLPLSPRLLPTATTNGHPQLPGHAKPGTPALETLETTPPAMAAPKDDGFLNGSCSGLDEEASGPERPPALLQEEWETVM
row,SMILES,Potency
1,O=C(O)C1=CCCNC1,inactive
2,CC(C)C[C@H](NC(=O)[C@H](O)[C@H](N)Cc1ccccc1)C(=O)O,inactive
3,Cc1nc2n(c(=O)c1CCN1CCC(c3noc4cc(F)ccc34)CC1)CCCC2O (stereo not drawn),inactive
4,CC1CNCCN1S(=O)(=O)c1cccc2cnccc12 (stereo not drawn),inactive
5,O=C(O)C1CCNCC1,inactive
6,NCCCCN,inactive
7,NC1(C(=O)O)CC1,inactive
8,CCCCCCCCCC(=O)NC(CN1CCOCC1)[C@H](O)c1ccccc1 (stereo partly drawn),inactive
9,CCCCCCN(CCCCCC)C(=O)Cc1c(-c2ccc(F)cc2)[nH]c2ccccc12,inactive
10,Cc1cccc(C(=O)NCN2CCN(c3ccccc3C#N)CC2)c1,inactive
11,O=c1[nH]c2ccccc2c2ccccc12,inactive
12,Cc1cc(Cn2cnc3c2C[C@@H](C(=O)O)N(C(=O)C(c2ccccc2)c2ccccc2)C3)ccc1N,inactive
13,NCCCNCCCCNCCCN,inactive
14,CC(C)[C@@H]1CC[C@@H](C)C[C@@H]1P(=O)(c1ccccc1)c1ccccc1,inactive
15,CCN(CC)CCOC(=O)c1cc(Cl)c(N)cc1OC,inactive
16,Cc1ccccc1/C=C/C1=NCCN1,inactive
17,CC(=O)NNC(=O)N1Cc2ccccc2Oc2ccc(Cl)cc21,inactive
18,NCC(O)c1ccc(O)c(O)c1 (stereo not drawn),inactive
19,Cc1cc2c(cc1Cl)N(C(=O)Nc1ccnc3ccccc13)CC2,inactive
20,NC(N)=N[C@@H](CCC(=O)O)C(=O)O,inactive
21,CN(C)CCCc1cc(C(=O)Nc2ccc(-c3ccncc3)cc2)ccc1O,inactive
22,CC(=O)[C@H]1CCC2C3CC=C4C[C@@H](OS(=O)(=O)O)CC[C@]4(C)C3CC[C@@]21C (stereo partly drawn),inactive
23,CNCCNS(=O)(=O)c1cccc2cnccc12,inactive
24,CSc1nc(N)c2ncn([C@@H]3O[C@H](COP(=O)(O)OP(=O)(O)O)C(O)[C@H]3O)c2n1 (stereo partly drawn),inactive
